Bioassay records from PubChem.
Shown are actives, neighbours in structure and some others; about 7.9% of the full set was active somewhere.
HCMV antiviral: human cytomegalovirus inhibition; activity change, negative = inhibition, % at 57.5 µM; HFF cells, HCMV-luciferase reporter, 72 h; hits give low values; 410,000 compounds, 4.5% hits; in the data active means activity change below about -60%; inconclusive means no clear call, values can overlap the other calls; inactive means above about -39%
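Steps: HFFs plated, 16 h 37C; compounds added; HCMV-luciferase added to MOI 1 PFU/cell; 72 h 37C; OneGlo reagent, 5 min room temperature; luminescence read, normalized to controls.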
MARV entry inh: Marburg virus entry inhibition. Potency, µM (top dose mostly 37.8 µM), for the others: at the highest dose activity change, negative = inhibition, hits mostly inhibitors. Marburg virus pseudotyped entry inhibition, cell reporter. 300,000 compounds, 1.8% hits. AID 540276; calls by dose curve; tested in HEK293 cells; further: potency means the concentration at half of the fitted maximal effect
HCV inh: HCV inhibition; AID 651820; 340,000 compounds, 3.4% hits; Huh7.5.1 HCVcc-Cre infection, luciferase reporter, 44 h; Potency, µM (top dose mostly 41.8 µM), for the others: top-dose activity change, negative = inhibition, actives largely listed as inhibitors; active means well fitted inhibition curve with a large enough effect; inconclusive means small, poorly fitted or top-dose-only effect, or another doubt; inactive means no such curve, though single readings can be large or run the other way; further: potency means the concentration at half of the fitted maximal effect
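HCVcc-Cre virus at an moi near 0.5 was added right after compound to cells cultured 4 h from seeding (1,000 cells/well). Luciferase activity was determined 44 h later, 15 min after substrate addition at RT.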
LASV entry inh: blocks Lassa virus binding to or entry into cells | Lassa virus pseudotype entry inhibition, cell reporter | Potency, µM (top dose mostly 37.9 µM), inactives show top-dose activity change, negative = inhibition, most hits filed as inhibitors | 300,000 compounds, 1.2% hits | AID 540256; calls by dose curve; tested in HEK293 cells; further: potency means the concentration at half of the fitted maximal effect; nearly all actives have a fitted effect of over 50% in size
FMDV antiviral: blocks foot and mouth disease virus; Potency, µM (top dose mostly 57.9 µM), for inactives: at the top dose activity change, negative = inhibition, most hits filed as inhibitors; FMDV antiviral cell-based qHTS; 410,000 compounds, 1.2% hits; calls by dose curve; tested in HEK293T cells; further: read-out not given here; potency means the concentration at half of the fitted maximal effect; nearly all actives have a fitted effect of over 45% in size
* = called active by the depositor; ? = inconclusive; nt = not tested or not shown; [ ] = another dose, or the depositor's remark. On the % scale 0 is the no-effect control and ±100 the full control effect.

SMILES	HCMV antiviral	MARV entry inh	HCV inh	LASV entry inh	FMDV antiviral
COc1cc(C=C2C(=O)C=CC2=O)ccc1O	-88*	nt	nt	nt	?
O=C1OCC/C1=C\c1ccc2c(c1)OCO2	19	7%[46.1 µM]	11%	12%[46.1 µM]	-1%
CCOc1ccccc1N(C)C(=O)Cn1nc(Cc2cccnc2)c2ccccc2c1=O	-72*	5%[46.1 µM]	nt	4%[46.1 µM]	-2%
O=C(c1ccc(COc2ccc(Br)cc2)o1)N1N=C(C(F)F)CC1(O)C(F)F (stereo not given)	2	?	?	-56%	25µM*
S=c1[nH]nc(-c2ccco2)n1-c1ccc(Cl)cc1	-61*	13%[46.1 µM]	13%	0%[46.1 µM]	0%
COc1ccc(S(=O)(=O)N2CCN(C)CC2)cc1C(=O)Nc1ccccc1	37	?	14%	-3%[46.1 µM]	-3%
CCc1nc(SCC(=O)N2c3ccccc3CC2C)c2c(C)c(C)sc2n1 (stereo not given)	-38	0.92µM*	13µM*	1.5µM*	nt
COc1ccc2c(c1)OC[C@H]1[C@H]2N2C(=O)c3cc(F)ccc3NC(=O)[C@@]2(C)[C@H]1c1ccccc1	0	nt	11µM*	nt	0%
C/C(N)=C(/C#N)C(=O)CSc1nc2cc(Cl)ccc2c(=O)n1Cc1ccco1	?	4%	14µM*	?	-24%
Cc1ccc(C)c(CN2CCCN(CC(=O)Nc3ccc(C)c(C)c3)S2(=O)=O)c1	0	nt	nt	-20%[46.1 µM]	-14%
CC(=O)Nc1ccc(N2CCOCC2)c(S(=O)(=O)Nc2ccccc2Cl)c1	-11	nt	nt	nt	52%
O=C(NCCO)/C(=C\c1cccc([N+](=O)[O-])c1)NC(=O)c1cccs1	59	nt	nt	nt	80%
Cc1ccc(C(C)C)c(OCc2nn(CC(=O)c3ccc(Cl)cc3)c3[n+]2CCCCC3)c1	-112*	?	?	?	32µM*
Cn1c(=O)oc2cc(S(=O)(=O)N3CCC(C(=O)NCc4ccccc4)CC3)ccc21	-18	3%[46.1 µM]	18%	17%[46.1 µM]	-4%
COc1ccccc1NC(=O)CSc1nnc2c(n1)[nH]c1ccccc12	11	8%[46.1 µM]	nt	11µM*	?
CCn1cc(C(=O)O)c(=O)c2cc(F)c(N3CCN(C(=O)Nc4ccccc4)CC3)cc21	-84*	11%	-23%	11%	-25%
NNC(=O)c1ccc(N2CCc3ccccc32)c([N+](=O)[O-])c1	16	?	-7%	-3%	?
Cc1ccccc1-n1ncc2c(SCC(=O)N3c4ccccc4CC3C)ncnc21 (stereo not given)	-67*	?	?	-30%	nt
O=c1oc(-c2ccc(C(F)(F)F)cc2)nn1Cc1cc(Cl)ccc1O	nt	nt	nt	nt	-7%
O=C(NCc1nnc2n1CCN(C(=O)c1cccc(Cl)c1)CC2)C1CC1	nt	nt	nt	nt	-2%
COc1ccc(N(CC(=O)Nc2ccc(OC)c(OC)c2)S(=O)(=O)c2ccccc2)cc1Cl	59	nt	13µM*	nt	-18%
CN(C)CCOC(c1ccc(Cl)cc1)c1ccccn1 (stereo not given)	-31	nt	?	nt	-14%
CCOc1ccccc1C(=O)Nc1nnc(CC)s1	33	nt	11µM*	nt	6%
COc1ccc(OC)c(-c2cc(C(=O)Nc3ccccc3C(N)=O)c3ccccc3n2)c1	10	nt	10µM*	nt	?
Cc1ccc(C(=O)N(Cc2cc3cccc(C)c3nc2N2CCC(O)CC2)C2CC2)cc1	nt	nt	nt	nt	-13%
SMILES	HCMV antiviral	MARV entry inh	HCV inh	LASV entry inh	FMDV antiviral
COCCn1c(CNC(=O)c2cccc(C)c2)nc2cccnc21	?	nt	nt	1%[46.1 µM]	-9%
Cc1onc(C(=O)NCc2cccs2)c1[N+](=O)[O-]	7	14%[46.1 µM]	5%	15%[46.1 µM]	-11%
COc1ccc(-c2cc3nc(-c4ccccc4)cc(N4CCCC(O)C4)n3n2)cc1 (stereo not given)	-30	nt	6.3µM*	nt	-10%
CN(C)c1ccc(-c2cc(NCc3ccccc3)ncn2)cc1	nt	nt	nt	nt	10%
O=C(CC(Nc1ccccc1)C(=O)O)c1ccccc1 (stereo not given)	44	-6%	2%	?	19%
CC1CCN(S(=O)(=O)N2CCCC(C(=O)NCc3ccc(F)cc3)C2)CC1 (stereo not given)	-23	-6%[46.1 µM]	6%	-16%	-18%
COc1cccc(NS(=O)(=O)c2ccc3c(c2)CCCN3C(C)=O)c1	-60*	-14%	-11%	-16%	nt
Cc1nc(N2CCN(Cc3ccccc3)CC2)nc2c1CCC2	?	?	?	-26%[46.1 µM]	-13%
COc1ccc(OCC(=O)Nc2ccc(N3CCN(C(=O)c4ccccc4)CC3)c(Cl)c2)cc1	?	?	?	?	11µM*
Cc1n[nH]c(=O)c2c(NC(=O)CSc3nn(-c4ccccc4)c(=S)s3)oc(C)c12	-98*	-7%	19%	-3%	-5%
CCC(=O)c1ccc(OCC(=O)Nc2cccc(S(=O)(=O)N3CCCCCC3)c2)cc1	-26	?	?	-11%	?
O=C(C[C@H]1CC[C@H]2[C@@H](COC[C@@H](O)CN2C(=O)c2cnccn2)O1)NCc1ccc(Oc2ccccc2)cc1	-68*	nt	nt	nt	-14%
CC(C)c1cc(C(F)(F)F)n2nc(C(=O)Nc3ccc4c(c3)OCO4)cc2n1	87	3%	13µM*	5%	22%
COc1cccc(CNCCc2c[nH]c3ccccc23)c1	-3	11µM*	0%	?	-2%
CCOc1ccc(C2c3[nH]c4ccccc4c3CCN2C(=O)CCc2ccccc2)cc1 (stereo not given)	-84*	nt	nt	?	2%
C=C(COC)C1=CCC(C(=O)OC)(C(=O)OC)[C@@H](C[N+](=O)[O-])c2ccccc21	nt	60%[14.2 µM]	nt	nt	nt
Cc1sc2ncnc(N3CCC(C(=O)Nc4ccc(Br)cc4Br)CC3)c2c1C	-16	11µM*	?	?	20µM*
COc1cccc(CN(C)C(=O)CN2C(=O)NC(c3ccccc3)(c3ccccc3)C2=O)c1OC	120	nt	-19%	nt	3%
Cc1ccc(CSc2ccc3nnc(-c4cccnc4)n3n2)cc1	123	4%	9%	3%	?
C[C@@H]1CN([C@@H](C)CO)C(=O)CCCn2nncc2CO[C@@H]1CN(C)C(=O)Nc1ccc(N2CCN(C)CC2)cc1	-2	nt	nt	nt	-7%
COc1ccccc1-c1cc2c(Nc3ccc4c(c3)OCCO4)nccc2n1C	-70*	nt	nt	nt	nt
CCn1c(CNC(=O)c2ccccc2Br)nnc1SCC(=O)NC1=NCCS1	-5	-5%[46.1 µM]	4%	-3%	-6%
Cn1c(=O)oc2cc(S(=O)(=O)N3CCC(C(=O)N4CCN(c5ccccc5)CC4)CC3)ccc21	?	1%	5%	2%	?
Cc1nnc(N2CCCC(C(=O)NCc3ccc(OC(C)C)cc3)C2)c2nn(-c3ccccc3)c(C)c12 (stereo not given)	-66*	nt	?	nt	-25%
O=C(Nc1ccc(N2CCCC2)cc1)c1cccc(Cl)c1Cl	-80*	-22%	?	4%	58%
Cc1ccc(C)c(NC(=O)NCc2ccc3c(c2)CCN3C(=O)c2ccccc2)c1	11	nt	nt	13%[46.1 µM]	?
